Source: PubChem (National Center for Advancing Translational Sciences (NCATS))
TDP1 cell CPT: growth inhibition of DT40 Tdp1-/-;hTDP1 cells with camptothecin (screen for TDP1 inhibitors). AID 686979. chicken DT40 Tdp1-/-;hTDP1 cells + 20 nM CPT, ATP luminescence, 48 h. Potency, µM (doses to about 46.2 µM), for inactives: at the top dose activity change, negative = growth inhibition, hits mostly inhibitors. 12% of 420,000 active; note: nearly all actives have a fitted effect of over 55% in size
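Chicken DT40 Tdp1-/- cells complemented with human TDP1, 400 cells/well, exposed to compounds plus 20 nM camptothecin for at least 48 h at 37 C; viability read as ATP content by CellTiter-Glo luminescence.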
TDP1 inh: inhibitors of human tyrosyl-DNA phosphodiesterase TDP1 | Potency, µM (series often up to 130 µM), inactives show at the top dose activity change, negative = inhibition, usual class: inhibitors | AID 485290 | recombinant TDP1, AlphaScreen DNA substrate cleavage | Q9NUW8 | 0.28% of 350,000 active; note: nearly all actives have a fitted effect of over 40% in size
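Steps: enzyme plus compound, 15 min RT; add biotin/phosphotyrosine-FITC oligonucleotide (15 nM final), react 5 min; add donor/acceptor beads (10 ug/ml final), 10 min; read AlphaScreen. Tdp1 at 1 nM final.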
RORg inh: ROR gamma (mouse) transcription inhibition; Drosophila S2 Gal4-RORgamma UAS-luciferase reporter, 20 h; Potency, µM (doses to about 53.6 µM), without a hit: top-dose activity change, negative = inhibition, actives largely listed as inhibitors; 5.4% of 310,000 active; AID 2551; note: nearly all actives have a fitted effect of over 60% in size
Target sequence (P51450 whole entry, looked up, the tested form may be a part): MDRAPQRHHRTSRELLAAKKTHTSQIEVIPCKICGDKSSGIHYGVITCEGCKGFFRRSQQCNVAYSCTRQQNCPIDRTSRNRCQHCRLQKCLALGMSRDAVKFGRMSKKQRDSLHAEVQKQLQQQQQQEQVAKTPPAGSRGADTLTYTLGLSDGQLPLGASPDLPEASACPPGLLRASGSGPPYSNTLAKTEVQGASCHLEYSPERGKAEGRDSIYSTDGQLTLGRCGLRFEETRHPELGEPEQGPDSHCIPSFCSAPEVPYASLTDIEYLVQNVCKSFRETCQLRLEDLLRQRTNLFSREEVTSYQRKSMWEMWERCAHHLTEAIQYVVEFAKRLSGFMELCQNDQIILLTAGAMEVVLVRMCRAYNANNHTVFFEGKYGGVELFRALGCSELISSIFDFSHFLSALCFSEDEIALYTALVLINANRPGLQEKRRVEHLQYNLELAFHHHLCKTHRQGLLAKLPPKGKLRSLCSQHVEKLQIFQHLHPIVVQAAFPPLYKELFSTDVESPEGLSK
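Stably transfected Drosophila Schneider cells are the test system, with ROR gamma fused to Gal4 and luciferase under UAS control; luminescence is read after 20 hr of 700 uM copper sulfate induction at ambient temperature.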
Gal4-VP16 FLuc: inhibits Gal4-VP16 luciferase reporter, ROR gamma counter-screen | Potency, µM (titrated, usually from 53.6 µM), for inactives: top-dose activity, negative = inhibition, usual class: inhibitors | Drosophila S2 Gal4-VP16 UAS-luciferase, luminescence, 20 h | 3.5% of 310,000 active;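 note: Gal4-VP16 expression switched on by copper sulfate through the metallothionein promoter; nearly all actives have a fitted effect of over 50% in size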
TDP1 cell noCPT: qHTS for Inhibitors of human tyrosyl-DNA phosphodiesterase 1 (TDP1): qHTS in cells in absence of CPT | DT40 Tdp1-/- hTDP1 cells, no CPT, ATP luminescence, 48 h | Potency, µM (top dose mostly 46.2 µM), inactives show top-dose activity change, negative = growth inhibition, actives largely listed as inhibitors | 15% of 420,000 active; note: nearly all actives have a fitted effect of over 55% in size
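No-CPT arm: Tdp1-/-;hTDP1 DT40 cells (400/well) plus compounds, incubated ≥48 hr at 37 °C. Readout CellTiter-Glo luminescence.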
* hit, by the source's call; ? = inconclusive; nt = no result shown; [ ] = dose if it differs, or a comment. Shown are actives, neighbours in structure and some others; about 19% of the full set was active somewhere. Calls come from the whole dose curve; as a rule, active = well fitted curve in the direction sought with a large enough effect; inconclusive = small, poorly fitted or top-dose-only effect, or another doubt; inactive = no such curve, though single readings can be large; an effect the other way counts as inactive or inconclusive. % is set by controls: 0 for no effect and ±100 for the full control effect; potency is the fitted concentration of half-maximal effect.

SMILES	TDP1 cell CPT	TDP1 inh	RORg inh	Gal4-VP16 FLuc	TDP1 cell noCPT
O=C(Nc1cccc(C(=O)O)c1)Nc1ccc2c(c1)OCO2	-14%	2%[56.1 µM]	10µM*	11µM*	-17%
CCOC(=O)C1CCN(CC(O)COc2ccc(C(C)(C)C)cc2)CC1 (configuration not stated)	?	-1%	-16%	-19%	16µM*
COCCNC(=O)CSc1nc2cc3c(cc2c(=O)n1Cc1ccc(C(=O)NCCc2ccc(OC)c(OC)c2)cc1)OCO3	8.2µM*	-4%	nt	nt	21µM*
NC1=NC[C@@H](Cc2ccc(O)cc2)N1CCC12CC3CC(CC(C3)C1)C2	21µM*	nt	nt	nt	21µM*
O=C(CCN1CCC(c2ccccc2)C1)c1cccs1 (configuration not stated)	1.8µM*	4%	?	?	2.6µM*
Cc1cc(C)n(CCSCC(=O)O)n1	3%	2%	-2%	-3%	-1%
CC(CCCC(C)(C)O)NC(=O)c1cc(COc2ccc3ncccc3c2)on1 (configuration not stated)	8.2µM*	-3%	7.9µM*	5.6µM*	4.6µM*
COc1ccc(C(CC(=O)Nc2ccc(Br)cn2)N2Cc3ccccc3C2=O)cc1 (configuration not stated)	5.2µM*	0%	nt	nt	23µM*
N#C/C(=C/c1ccc(O)c(O)c1)c1nc2ccccc2[nH]1	?	nt	?	0%	?
Fc1cc(Cl)ccc1Nc1nc(NCc2ccccc2)nc2ccsc12	12µM*	nt	nt	nt	9.2µM*
CCOC(=O)c1sc(NC(=O)Nc2cccc(Cl)c2)cc1C	10µM*	-4%	-91%	?	9.2µM*
NC(=O)C1CCN(C(=O)Nc2ccccc2)CC1	3%	7%	1%	nt	-7%
COc1ccc(CC(=O)NCc2ccccc2)cc1	2.6µM*	nt	34%	8%	2.9µM*
CC(C)(CN1CCN(Cc2ccccc2)CC1)NS(=O)(=O)c1ccccc1	?	nt	1%	-11%	?
CSc1cccc(NC(=S)N(CCCN2CCCC(C)C2)Cc2cccs2)c1 (configuration not stated)	?	5%	11µM*	27%[10 µM]	?
COC(=O)[C@]12CCCCC=C1N(Cc1cccc3ccccc13)C(=O)[C@H](CC(=O)NCc1ccc(C)o1)C2	?	nt	nt	nt	21µM*
CNC(=S)N(CCc1ccc(OC)c(OC)c1)C1CC(=O)N(c2ccccc2)C1=O (configuration not stated)	?	nt	-8%	-21%	26µM*
COc1ccccc1NC(=O)c1nnn(Cc2ccccc2)c1NC(=O)C(F)(F)F	?	0%	36%	2%	29µM*
CCN(CC)c1cc(C)c2cc(NC(=O)c3ccc(OC)c(OC)c3)ccc2n1	21µM*	9%	nt	nt	23µM*
COC(=O)c1ccc(OS(=O)(=O)c2ccc(NC(C)=O)cc2)cc1	12µM*	0%	?	?	?
C/C(=N\NC(=O)c1ccc(NS(=O)(=O)c2cccs2)cc1)c1cccs1	18%	-3%	?	9%	-15%
Cc1ccc(CNC(=O)CCS(=O)(=O)c2ccc(Cl)cc2)cc1	-7%	-3%	-19%	-18%	-13%
Cc1ccc(-n2ncc(C(=O)Nc3ccc(C)c(F)c3)c2C2CCN(C(=O)OC(C)(C)C)CC2)cc1C	?	-1%	nt	nt	?
COc1ccc2c(c1)CCc1c(C(=O)N3CCOCC3)noc1-2	-27%	3%	-9%	5%[0.365 µM]	-32%
CN1CCC(Nc2ncc3ncnc(Nc4ccc(F)c(Cl)c4)c3n2)CC1	?	8%	7%	-6%	21µM*
SMILES	TDP1 cell CPT	TDP1 inh	RORg inh	Gal4-VP16 FLuc	TDP1 cell noCPT
CCN1C(=O)[C@H]2[C@@H](c3ccc(-c4ccc(F)cc4)c(OC)c3)N3CCC[C@@]3(C(=O)OC)[C@H]2C1=O	8.2µM*	-5%	nt	nt	8.2µM*
O=C(CNC(=O)c1cccs1)c1ccc([N+](=O)[O-])cc1	-24%	1%	48%	3%	-11%
COc1ccccc1NC(=S)N(c1ccccc1)C(C)C	-19%	0%	?	-5%	-25%
COc1ccc(CCNCC(C)c2ccccc2)cc1 (configuration not stated)	-10%	nt	-16%	-6%	-20%
CCOC(=O)N1CCN(C(=O)CN(CC)S(=O)(=O)c2cc(C)ccc2OC)CC1	-21%	1%[56.1 µM]	-31%	-3%	14%
CCC(C(=O)O)N1C(=O)/C(=C/C(C)=C/c2ccccc2)SC1=S (configuration not stated)	5%	3%	?	-1%	-2%
Cc1ccccc1OCCn1c(=S)[nH]c2ccccc21	?	4%	2.5µM*	4.5µM*	?
CCNC(=O)CSc1nnc(-c2cc(-c3ccc(Cl)cc3)nc3ccccc23)o1	25%	5%	0.2µM*	?	-26%
CCN(CC)c1cc(C)c2cc(NC(=O)c3ccc(Br)o3)ccc2n1	?	9%	19%	6%	?
CC1CCN(S(=O)(=O)c2cccc(C(=O)N3CCN(c4ccc(F)cc4)CC3)c2)CC1	15µM*	8%[56.1 µM]	?	-66%	?
CNC(=O)CSc1nnc(-c2ccncc2)n1Cc1ccccc1	-13%	2%	2%	13%	-7%
CCN(C[C@H]1N[C@@](C)(C(=O)OC)[C@H]2C(=O)N(Cc3ccccc3)C(=O)[C@@H]12)S(=O)(=O)c1ccc(C)cc1	-24%	0%	nt	nt	-20%
O=C(NCCCN1CCCC1)c1ccc(CS(=O)(=O)c2c(Cl)cccc2Cl)o1	-8%	0%	0%	-16%	-5%
Cc1cccc(C)c1OCC(=O)N/N=C/c1ccc2c(c1)OCO2	2.9µM*	-3%	-25%	-22%	3.7µM*
Clc1cccc(C[n+]2cc(-c3ccccc3)n3c2CCC3)c1	2.9µM*	3%	36%	-22%	2.6µM*
CCC(C(=O)NC1CCCC1)N(Cc1ccccc1Cl)C(=O)c1snc(C(N)=O)c1N (configuration not stated)	-5%	0%	-15%	-16%	13µM*
COc1ccc2[nH]c(C(=O)N3CCc4ccccc4C3)c(C)c2c1	?	5%	27%	23%	?
COc1cccc(-c2csc(N3CCN(C(=S)Nc4ccc(Cl)cc4)CC3)n2)c1	?	8%	?	?	?
Cc1ccc(C(C)C)cc1OCC(=O)N/N=C/c1ccc2c(c1)OCCO2	?	5%	41%	1%	?
CSc1cc(-c2ccc(Cl)cc2)c(C(=O)NN)s1	-14%	4%	11µM*	?	?
Cc1cc(N2CCN(S(=O)(=O)c3ccccc3)CC2)c2ccccc2n1	16µM*	4%	?	?	18µM*
CNc1snc(C)c1C(=O)OCC(=O)N(C)c1ccccc1	-24%	1%	nt	nt	?
